A short description of assay [1]: Primary qHTS for inhibitors of SARS-S pseudo-typed particle cell entry (AID 1479145). Further: nearly all actives have a fitted effect of over 45% in size. Further: potency means the concentration at half of the fitted maximal effect. On the technique in general: Quantitative high-throughput screening tests each substance at several concentrations.
Assay [2] in a line: Primary qHTS for Huh7 cytotoxicity: counterscreen for inhibitors of MERS-S pseudotyped particle cell entry (AID 1479147).
The nature of assay [3]: Primary qHTS for inhibitors of MERS-S pseudo-typed particle cell entry (AID 1479149). Further: nearly all actives have a fitted effect of over 60% in size. Further: potency means the concentration at half of the fitted maximal effect.
Assay [4] in a line: Primary qHTS for Vero E6 cytotoxicity: counterscreen for inhibitors of SARS-S pseudo-typed particle cell entry (AID 1479150).

Inconclusive results are not listed. Unmarked numbers belong to inactive results. Active and inactive are the calls of the source. The call rests on the fitted dose curve. Starred links: 1 amine or outer side, 2 acyl side, 3 side chain; linkers in the order of their positions; H or OH if unused. Positions of bridges follow the written chain, without caps; N, C: chain ends. Non-standard residues stand in square brackets, D forms with d. Residues, ends and D or L forms follow the SMILES beside them. ξ: configuration not given here. *: point of attachment. ΔAla(3-NHCONH2) = NC(=O)NC=C(N)C(=O)O; X1 = NC1=NCCC(C(N[*:1])C(=O)[*:2])N1; ξβ3hOrn = NCCCC(N)CC(=O)*; Dap = NC[CH](N)C(=O)O
On the % scale 0 is the no-effect control and ±100 the full control effect.

On to `CC[C@@]1(c2ccccc2)NC(=O)N(C)C1=O`, for which the Potency entry in assay [1], in assay [2], in assay [3] and in assay [4] was “inactive” in each case.

Turning to `CC(C)NCC(O)COc1ccc(CCOCC2CC2)cc1` (stereo not given), the Potency result in assay [1], in assay [2], in assay [3] and in assay [4] was “inactive” in each case.

Turning to `CS(=O)(=O)OCCCCOS(C)(=O)=O`, the Potency result in assay [1], in assay [2], in assay [3] and in assay [4] was “inactive” in each case.

`CCN(C)C(=O)Oc1cccc([C@H](C)N(C)C)c1`: the Potency entry in assay [1], in assay [2], in assay [3] and in assay [4] was “inactive” each time.

With `Cn1cc[nH]c1=S`, the Potency result in assay [1], in assay [2], in assay [3] and in assay [4] was “inactive” each time.

In the case of `C[C@H]1[C@H](NC(=O)/C(=N/OC(C)(C)C(=O)O)c2csc(N)n2)C(=O)N1S(=O)(=O)O` (stereo in doubt), the Potency result in assay [1], in assay [2], in assay [3] and in assay [4] was “inactive” throughout.

In the case of `NC[C@H](O)c1ccc(O)c(O)c1`, the Potency result in assay [1], in assay [2], in assay [3] and in assay [4] was “inactive” throughout.

As for `CC(COc1ccccc1)N(CCCl)Cc1ccccc1` (stereo not given), the Potency result in assay [1], in assay [2], in assay [3] and in assay [4] was “inactive” in each case.

As for `CCCN[C@H]1CCc2nc(N)sc2C1`, the Potency entry in assay [1], in assay [2], in assay [3] and in assay [4] was “inactive” each time.

For the compound `NC(=O)c1cn(Cc2c(F)cccc2F)nn1`, the Potency result in assay [1], in assay [2], in assay [3] and in assay [4] was “inactive” in each case.

As for `CC(=O)N[C@@H](CS)C(=O)O`, the Potency result in assay [1], in assay [2], in assay [3] and in assay [4] was “inactive” each time.

For the compound `O=C(O)CCCc1ccccc1`, the Potency entry in assay [1], in assay [2], in assay [3] and in assay [4] was “inactive” each time.

On to `NS(=O)(=O)Cc1noc2ccccc12`, for which the Potency entry in assay [1], in assay [2], in assay [3] and in assay [4] was “inactive” throughout.

In the case of `CNS(=O)(=O)Cc1ccc2[nH]cc(CCN(C)C)c2c1`, the Potency entry in assay [1], in assay [2], in assay [3] and in assay [4] was “inactive” throughout.

Consider `NCCCC(N)CC(=O)NCC1NC(=O)C(CO)NC(=O)C(N)CNC(=O)C(C2CCN=C(N)N2)NC(=O)C(=CNC(N)=O)NC1=O` (stereo not drawn) (H-[Dap]S[Dap](ξβ3hOrn)[ΔAla(3-NHCONH2)][X1]; lactam 1-C; configuration not given here), for which the outcome in assay [1], in assay [3] and in assay [4] was “inactive [at 0.573 µM]” each time. In addition, the activity change, negative = cytotoxicity in assay [2] was 3.81% [at 0.573 µM].

On to `CCCN(CCC)S(=O)(=O)c1ccc(C(=O)O)cc1`, for which the Potency result in assay [1], in assay [2], in assay [3] and in assay [4] was “inactive” throughout.

For `CO[C@H]1C=CO[C@@]2(C)Oc3c(C)c(O)c4c(O)c(c(/C=N/N5CCN(C)CC5)c(O)c4c3C2=O)NC(=O)/C(C)=C\C=C[C@H](C)[C@H](O)[C@@H](C)[C@@H](O)[C@@H](C)[C@H](OC(C)=O)[C@@H]1C`, the Potency entry in assay [1], in assay [2], in assay [3] and in assay [4] was “inactive” each time.

On to `Cc1[nH]c(=O)c(C#N)cc1-c1ccncc1`, for which the Potency entry in assay [1], in assay [2], in assay [3] and in assay [4] was “inactive” each time.

Consider `O=c1[nH]cc(F)c(=O)[nH]1`, for which the Potency entry in assay [1], in assay [2] and in assay [4] was “inactive” each time. Further, in assay [3], the Potency was 8.91 µM (active).

For `Cc1cn([C@H]2C=C[C@@H](CO)O2)c(=O)[nH]c1=O`, the Potency result in assay [1], in assay [2], in assay [3] and in assay [4] was “inactive” throughout.

For `CCOc1ccc2ccccc2c1C(=O)N[C@@H]1C(=O)N2[C@@H]1SC(C)(C)[C@@H]2C(=O)O`, the Potency entry in assay [1], in assay [2], in assay [3] and in assay [4] was “inactive” throughout.

Regarding `CN(C)CCCN1c2ccccc2CCc2ccc(Cl)cc21`, the Potency is 28.2 µM (active) in assay [1] and 11.2 µM (active) in assay [3]. Also, the Potency entry in assay [2] and in assay [4] was “inactive” throughout.

For the compound `Nc1nc(F)nc2c1ncn2[C@@H]1O[C@H](CO)[C@@H](O)[C@@H]1O`, the Potency result in assay [1], in assay [2], in assay [3] and in assay [4] was “inactive” in each case.

As for `Nc1cccc2c1CN(C1CCC(=O)NC1=O)C2=O` (stereo not given), the Potency result in assay [1], in assay [2], in assay [3] and in assay [4] was “inactive” throughout.

As to `O=P(O)(O)C(O)(Cc1cccnc1)P(=O)(O)O`, the Potency result in assay [1], in assay [2], in assay [3] and in assay [4] was “inactive” each time.

Consider `CC[C@]1(O)C[C@@H]2CN(CCc3c([nH]c4ccccc34)[C@@](C(=O)OC)(c3cc4c(cc3OC)N(C)[C@H]3[C@@](O)(C(=O)OC)[C@H](OC(C)=O)[C@]5(CC)C=CCN6CC[C@]43[C@@H]65)C2)C1`, for which the Potency result in assay [1], in assay [2], in assay [3] and in assay [4] was “inactive” throughout.

For the compound `CC/C=C(\C(=O)N[C@@H]1C(=O)N2C(C(=O)OCOC(=O)C(C)(C)C)=C(COC(N)=O)CS[C@H]12)c1csc(N)n1`, the Potency result in assay [1], in assay [2], in assay [3] and in assay [4] was “inactive” in each case.

With `COc1cc2c(cc1OC)[C@@H]1CC(=O)[C@@H](CC(C)C)CN1CC2`, the Potency entry in assay [1], in assay [2], in assay [3] and in assay [4] was “inactive” throughout.

As for `CCCCN1C[C@H](O)[C@@H](O)[C@H](O)[C@H]1CO`, the Potency result in assay [1], in assay [2], in assay [3] and in assay [4] was “inactive” in each case.

As to `OC(Cn1cncn1)(Cn1cncn1)c1ccc(F)cc1F`, the Potency result in assay [1], in assay [2], in assay [3] and in assay [4] was “inactive” in each case.

With `COc1ccccc1OCC(O)COC(N)=O` (stereo not given), the Potency entry in assay [1], in assay [2], in assay [3] and in assay [4] was “inactive” throughout.

In the case of `CCOC(=O)c1ncn2c1CN(C)C(=O)c1cc(F)ccc1-2`, the Potency entry in assay [1], in assay [2], in assay [3] and in assay [4] was “inactive” each time.

Take `Cc1ncc([N+](=O)[O-])n1CCO`: the Potency entry in assay [1], in assay [2], in assay [3] and in assay [4] was “inactive” throughout.

As for `CC1Cc2ccccc2N1NC(=O)c1ccc(Cl)c(S(N)(=O)=O)c1` (stereo not given), the Potency result in assay [1], in assay [2], in assay [3] and in assay [4] was “inactive” throughout.

As to `CN(C)[C@@H]1C(=O)C(C(N)=O)=C(O)[C@@]2(O)C(=O)C3=C(O)c4c(O)ccc(Cl)c4[C@@H](O)[C@H]3C[C@@H]12`, the Potency entry in assay [1], in assay [2], in assay [3] and in assay [4] was “inactive” each time.

The values above are taken from PubChem BioAssay (NCATS).
